Inhibition data for 62 compounds are collected here from PubChem BioAssay AID2315 (National Center for Advancing Translational Sciences (NCATS), 2010).

As a reminder, the inhibition is the change of the read-out against control, counted positive when it falls.

In all, about 290,000 compounds went through this assay and about 27,000 (9.3%) were called active. The sample holds actives, similar compounds and a random draw of the others, so the mix is not that of the screen. A number with no mark means an inactive call. Cut-off read from the data, not from the text of the source: active = inhibition mostly above about 28% (no sharp cut-off); inactive = mostly below about 43%.

A short description of this assay: A qHTS for Small Molecule Inhibitors of Shiga Toxin. Note: 0% is about no effect. The settings on record: Vero cells, Shiga toxin protein synthesis inhibition reporter; at 38.7 µM, stronger effect = higher value.
`CCOC(=O)[C@@H]1[C@H]2COc3cc(OC)ccc3[C@H]2N2C(=O)N(c3ccc(F)cc3)C(=O)[C@]12C`: the inhibition is -4.71%. For `Cc1cc(Cl)ccc1OCc1nc(-c2ccncc2)no1` the value was 129% (active). For `Cc1nc2ccc(C(=O)N(C)CC3CCCN(CCc4ccc(Cl)cc4)C3)cc2[nH]1` (configuration not stated) the value was -8.28%.

With `COc1cc(C(=O)OCc2ccc([N+](=O)[O-])cc2)cc(OC)c1OC`, the inhibition is -13.3%. As for `CCCCn1c(O)c(C(CC)=NCc2ccco2)c(=O)[nH]c1=O`, the inhibition was -7.37%. For the compound `Cc1nc2ccc(N3CCN(C)CC3)cc2nc1C`, the inhibition was 41.4% (active). For `Cc1cccc(C)c1OCCN1CCOCC1` the value was 1.56%; for `O=C(CS(=O)(=O)Cc1ccccc1)NCC1CCCO1` (configuration not stated), -4.38%; for `Cc1ccn2c(=O)c(C(=O)NCCC3=CCCCC3)c(O)nc2c1`, 0.166%. The figure for `Cc1ccc(OCC(=O)NC(C)c2ccccc2)cc1C` (configuration not stated) is -6.99%.

For the compound `Nc1cc(N2CCCCCC2)c2nonc2c1[N+](=O)[O-]`, the inhibition was -13.9%. On to `Cc1ccccc1CN1CCNC(=O)C1CC(=O)NCCC1=CCCCC1` (configuration not stated), for which the inhibition was -8.04%.

`CCCN1C2CCCC1CC(NC(=O)c1cccc(OC)c1)C2` (configuration not stated): the inhibition was 12.9%.

For `COc1ccc([N+](=O)[O-])cc1NCC(=O)c1ccc(C)cc1`, the inhibition is 17.1%. The figure for `CCOC(=O)/C(C#N)=C/c1cn(CCC(=O)O)nc1-c1ccc(Br)cc1` is 2.95%; for `COc1ccc(OCCCC(=O)NCCc2ccccc2)cc1` it is -4.42%; for `COc1cc(SC)ccc1C(=O)Nc1cc(C)ccn1` it is 71.5% (active). Take `O=C1CCN(CCc2ccccc2)CCN1CCOc1ccccc1`: the inhibition was 7.81%. Turning to `CS(=O)(=O)Nc1cccc(C2=NN(C(=O)c3cccc(F)c3)C(c3cccs3)C2)c1` (configuration not stated), the inhibition is -7.67%.

Regarding `C=C(C)CSc1nnc(-c2ccc(C)cc2)n1N`, the inhibition was 130% (active). The figure for `COc1ccc(S(=O)(=O)NCCOc2ccccc2)cc1F` is 21%; for `COc1cc(NC(=O)CN(C)S(=O)(=O)c2ccc3nc(C)sc3c2)cc(OC)c1` it is 15.9%. The figure for `Cc1ccc(SCC(=O)Nc2ccc3c(c2)OCCO3)cc1` is 77.1% (active); for `NNC(=O)COc1ccc(C2SCCS2)cc1` it is 20.4%; for `Cc1ccc(/C=N/NC(=O)CN2CCN(Cc3ccccc3)CC2)s1` it is 14.8%. For `O=C1CCN(Cc2ccc([N+](=O)[O-])cc2)CCN1[C@H](CO)Cc1ccccc1` the value was -0.762%. Take `CC(NC(=O)C(=O)Nc1nccs1)c1ccccc1` (configuration not stated): the inhibition was -4.59%. In the case of `O=C(NC1CCCCC1)C1c2ccccc2C(=O)N1Cc1ccco1` (configuration not stated), the inhibition was 2.78%. The figure for `CCCCCn1c(=O)[nH]c2cc(C(=O)NCCCN3CCCCC3C)ccc2c1=O` (configuration not stated) is -23.9%; for `Cc1ccccc1CN1C(=O)c2ccccc2Sc2ccc(C(=O)NCCCN3CCOCC3)cc21` it is -7.27%. The figure for `Cc1ccc(NC(=O)CSCC(=O)NC2CCCCC2)cc1` is 5.95%; for `CCCc1cc(-c2nc(-c3ccc(C)cc3)cs2)ccn1` it is 68% (active). On to `C[C@H]1[C@H]2c3nc4ccccc4n3C[C@H]1ON2C1CCCCC1`, for which the inhibition is -7.22%. Take `CCOc1ccc(N2CC(C(=O)NCc3ccccn3)CC2=O)cc1` (configuration not stated): the inhibition was -7.37%. For `COCCNC(=O)CN(Cc1ccco1)C(=O)CCC(=O)Nc1nccs1` the value was -8.05%; for `CCCCN(CCCC)CCNC(=O)CN1C(=O)COc2ccc(S(=O)(=O)N3CCOCC3)cc21`, -2.7%. With `COc1cccc(N2C(=O)CN(Cc3ccccc3)C2=S)c1`, the inhibition was 24.3%. Regarding `Clc1cccc(N=C2NN=C(c3ccc4c(c3)OCCO4)CS2)c1`, the inhibition is 95.2% (active). As for `COc1ccc(C(=O)/C=C/c2ccc(-c3ccccc3)cc2)cc1CSCC(=O)O`, the inhibition was -14.5%. For `CCOc1cc(C2/C(=C(/O)c3ccc(S(=O)(=O)N4CCCCC4)cc3)C(=O)C(=O)N2CCOC)ccc1O` (configuration not stated), the inhibition is -10.6%. The figure for `Cc1noc(C)c1CSCC(=O)N(CCC(C)C)c1c(N)n(Cc2ccccc2)c(=O)[nH]c1=O` is 6.62%. For `C=CCN(C(=O)Nc1ccc2oc(C)nc2c1)c1ccccc1` the value was 117% (active). `NS(=O)(=O)c1ccc(CCNc2nc(C(F)(F)F)nc3ccccc23)cc1`: the inhibition was -9.53%.

For the compound `Cc1ccc(/C=N/NC(=S)Nc2cccc(S(=O)(=O)N(C)C)c2)o1`, the inhibition was 40.8%. For `Cc1cccc(NC(=O)c2cccnc2Cl)n1`, the inhibition was 21.6%. For the compound `COc1ccc(CNC(=O)C2CCN(C(=O)c3ccccc3)CC2)cc1`, the inhibition was -21.8%. The figure for `COc1ccc(C2NC(=S)NC3=C2CCc2ccccc23)cc1OC` (configuration not stated) is -17%; for `Cc1cc(N(C)C)nc(Cl)n1` it is -9.68%; for `CC1(C)CC(=O)C2=C(C1)Nc1cc(C(=O)c3ccccc3)ccc1NC2c1ccccn1` (configuration not stated) it is -5.56%. As to `CN(CCOc1ccccc1)C(=O)c1cc(COc2c(F)cccc2F)on1`, the inhibition was 28.4%. The figure for `Cc1ccc(O)c(CNc2nc3ccccc3[nH]2)c1` is 30.6%; for `COC(=O)c1ccccc1NC(=O)CSc1n[nH]c(-c2ccncc2)n1` it is 4.61%. The figure for `CCOc1ccc(NC(=O)c2cccc3c2C(=O)N(CC2CCCO2)C3)cc1` (configuration not stated) is 11.4%.

Consider `Cc1cc(C(F)(F)F)n2ncc(-c3ccccc3)c2n1`, for which the inhibition is -2.7%.

Turning to `CCOc1cccc(/C=N/N2C(=O)CSC2=S)c1O`, the inhibition was 38% (active). In the case of `CCc1ccc(NC(=O)CCNS(=O)(=O)c2cccs2)cc1`, the inhibition is 53.4% (active).

Regarding `CC(NCC(=O)Nc1cc(Cl)cc(Cl)c1)c1ccccc1` (configuration not stated), the inhibition was -4.69%.

As for `Cc1ccc(/C=N/NC(=S)NC2CCCCC2)o1`, the inhibition is 72.6% (active).

Regarding `COc1ccccc1N1CCN(C(=O)c2cn(-c3ccccc3)nc2-c2cccnc2)CC1`, the inhibition is 39.2% (active). In the case of `Cc1ccc(C)c(S(=O)(=O)Nc2cccc(-n3cnnn3)c2)c1`, the inhibition is 23.9%.

As to `COc1ccc(C(=O)CCC(=O)Nc2ccc(Cl)cc2)cc1`, the inhibition was -6.22%. For `CC1=C(C(=O)OC2CCCCC2)C(c2ccccc2F)NC(=O)N1` (configuration not stated) the value was 4.41%.
